Only some compounds are listed: those with a hit (about 19% of all), similar ones and a draw of the others.
IL1B secr inh = blocks inflammasome-driven IL-1 beta release; AID 743279; 4.7% of 360,000 active; THP-1 LPS/ATP IL-1B secretion, AlphaLISA, 16 h; hits give low values; activity change, % at 57.5 µM; in the data active means activity change below about -50%; inconclusive means mostly about -30% to -49%
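THP-1 cells pretreated 1 hr with compounds (up to 57.5 uM final), then stimulated with LPS (250 ng/mL final) plus ATP (1.25 mM final); secreted IL-1B measured by AlphaLISA after 16 hr, decreased signal indicating inhibition.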
HT1080NT lethal = kills 2HG-producing HT-1080-NT fibrosarcoma cells; HT-1080-NT fibrosarcoma viability, CellTiter-Glo ATP luminescence, 48 h; Potency, µM (highest dose often 46.1 µM), without a hit: at the highest dose activity, negative = less viability, hits mostly cytotoxic; 1.6% of 360,000 active;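 further: NT is the 2HG producing partner of a matched IDH1 knockdown line; potency means the concentration at half of the fitted maximal effect; 0% = DMSO-treated cells and -100% = media-only wells without cells; nearly all actives have a fitted effect of over 55% in size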
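Compounds were tested in concentration-response format on HT-1080-NT cells for 48 hours at 37 degrees C. Cell viability came from CellTiter-Glo luminescence; curves were classified by r2, response magnitude and activity.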
TDP1 cell noCPT = qHTS for Inhibitors of human tyrosyl-DNA phosphodiesterase 1 (TDP1): qHTS in cells in absence of CPT | DT40 Tdp1-/- hTDP1 cells, no CPT, ATP luminescence, 48 h | Potency, µM (top dose mostly 46.2 µM), without a hit: top-dose activity change, negative = growth inhibition, hits mostly inhibitors | 15% of 420,000 active | AID 686978, 2013; further: potency means the concentration at half of the fitted maximal effect; nearly all actives have a fitted effect of over 55% in size
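A cellular qHTS used chicken DT40 cells lacking endogenous Tdp1 but carrying stably transfected human TDP1. Compounds were applied without camptothecin, and cell growth kinetics were judged by ATP-dependent luminescence after ≥48 hr.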
HT1080 IDH1KD tx = kills HT-1080 cells with IDH1 knockdown | 2% of 360,000 active | AID 686971 | HT-1080 IDH1 knockdown viability, ATP luminescence, 48 h | Potency, µM (titrated, usually from 46.1 µM), without a hit: top-dose activity, negative = toxicity, most hits filed as cytotoxic;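 further: potency means the concentration at half of the fitted maximal effect; 0% = DMSO wells and -100% = cell-free medium wells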
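Luminescent ATP read-out (CellTiter-Glo, 10 min at room temperature) after 48 h compound exposure at 37 °C gave viability of IDH1-knockdown HT-1080 cells. Activity was normalised to DMSO and cell-free wells, then fitted as concentration-response curves.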
TDP1 cell CPT = growth inhibition of DT40 Tdp1-/-;hTDP1 cells with camptothecin (screen for TDP1 inhibitors); chicken DT40 Tdp1-/-;hTDP1 cells + 20 nM CPT, ATP luminescence, 48 h; 12% of 420,000 active; AID 686979; Potency, µM (top dose mostly 46.2 µM), for the others: at the top dose activity change, negative = growth inhibition, actives largely listed as inhibitors; further: potency means the concentration at half of the fitted maximal effect; nearly all actives have a fitted effect of over 55% in size
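Chicken DT40 Tdp1-/- cells stably complemented with human TDP1 were seeded at 400 cells/well in medium containing 20 nM camptothecin, exposed to pin-transferred compounds, and grown at 37 °C for at least 48 hr. Viability was read as ATP luminescence.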
The depositor's hits bear a star; u = inconclusive; x = not tested or not shown; ! = repeats disagree. Unless noted, the call rests on the fitted dose curve; in most records, active means well fitted curve in the direction sought with a large enough effect; inconclusive means small, poorly fitted or top-dose-only effect, or another doubt; inactive means no such curve, though single readings can be large; an effect the other way counts as inactive or inconclusive. Unless noted, on the % scale 0 is the no-effect control and ±100 the full control effect.

SMILES | IL1B secr inh | HT1080NT lethal | TDP1 cell noCPT | HT1080 IDH1KD tx | TDP1 cell CPT
CCc1nc2ccc(C(=O)N3CCN(C)CC3)cn2c1N(C)CCC(C)C | 15 | 4% | u | 15% | u
CCS(=O)(=O)NCCc1sc2nc(-c3ccc(OC)cc3)nn2c1C | x | x | 21µM* | x | u
O=C(NCCO)c1cc(-c2cc(C(=O)NCCO)c3ccccc3n2)nc2ccccc12 | 9 | 20% | 2% | 4% | 2%
CCc1nc2c(OCc3ccccc3)cccn2c1N(Cc1ccccc1)C(C)=O | -14 | -7% | u | -14% | 18µM*
O=C(NC1CC1)c1ccc2nc(-c3ccco3)c(-c3ccco3)nc2c1 | x | x | 13µM* | x | u
CCC(=O)OCCNc1cc(Sc2nc3ccccc3[nH]2)c2nonc2c1[N+](=O)[O-] | -101* | u | 2.9µM* | u | 2.3µM*
CCOC(=O)c1cnc(SC)nc1Oc1cccc(NC(=O)c2cccc(Cl)c2Cl)c1 | -12 | 15% | u | 9% | u
O=c1cc(-c2ccccc2F)oc2ccccc12 | -29 | -1% | u | -7% | u
CCN1CCN(CCOc2cccc(Oc3ccccc3)c2)CC1 | u | -19% | u | -5% | u
Cc1[nH]c2ccccc2c1C(=O)C(C)OC(=O)c1ccc([N+](=O)[O-])o1 (stereo not given) | -62* | u | 16µM* | u | u
O=C(Nc1ccc(S(=O)(=O)NC2=NCCCCC2)cc1)C1COc2ccccc2O1 (stereo not given) | 13 | 22% | -16% | 9% | -9%
O=S1(=O)Nc2c(ccc3cccnc23)-c2ccccc21 | -100* | 0.56µM* | 1.5µM* | 0.32µM* | 1.2µM*
CCOc1ccccc1CN1CCN(Cc2ccc3cc(F)ccc3n2)CC1CCO (stereo not given) | 11 | -14% | -16% | -10% | u
O=C1/C(=C/c2ccc(N3CCOCC3)o2)SC(=Nc2ccccc2)N1CCc1c[nH]c2ccccc12 | -99* | 7.3µM* | 2.1µM* | 4.1µM* | 2.9µM*
COc1ccc2[nH]c(=O)c(CN(C(C)=O)c3cc(C)ccc3C)cc2c1 | 11 | 1% | -22% | -1% | -7%
Cc1ccc(Cn2c(O)c(N=O)c3ccccc32)cc1 | -88* | -13% | -11% | -25% | 34%
O=C(CCN1CCCCC1)c1cccc(Cl)c1 | 1 | -2% | u | -6% | 21µM*
Cc1cccn2c(=O)c(/C=C(\C#N)C(=O)NCc3ccccc3)c(N3CCC(C(N)=O)CC3)nc12 | -12 | -1% | -27% | -2% | 15%
COc1ccc(N=c2oc3c(OC)cccc3cc2C(=O)NCc2ccco2)cc1OC | 19 | 0% | 7.3µM* | 11% | 12µM*
CC(Oc1cccc2cccnc12)C(=O)N/N=C/c1ccc2c(c1)OCO2 (stereo not given) | -18 | 20% | -11% | 5% | -27%
NNC(=S)NC1CCCCC1 | 6 | 9% | 5.8µM* | 28% | 6.5µM*
COC(=O)[C@@]1(Cc2ccccc2)[C@H]2C(=O)N(C)C(=O)[C@H]2[C@H]2CN=C(SC)N21 | 23 | 5% | -3% | 3% | 8%
COc1ccc(-c2noc(CCC(=O)NCc3cc(Br)ccc3OC)n2)cc1 | -90* | -10% | 18µM* | -7% | u
O=C(Nc1ccc(Oc2ccccc2)cc1)c1csc([C@@H]2O[C@H](CO)[C@@H](O)[C@H]2O)n1 | 71 | u | 21µM* | 7.3µM* | 16µM*
O=C1CSC(=S)N1/N=C/c1ccc(O)c(O)c1O | 4 | -16% | u | -22% | 26µM*
SMILES | IL1B secr inh | HT1080NT lethal | TDP1 cell noCPT | HT1080 IDH1KD tx | TDP1 cell CPT
NC[C@H]1O[C@H](O[C@H]2[C@H](O)[C@@H](O[C@H]3O[C@H](CO)[C@@H](O)[C@H](N)[C@H]3O)[C@H](N)C[C@@H]2N)[C@H](N)[C@@H](O)[C@@H]1O | x | x | -24% | x | u
Cc1cc(C)c2c(CC(=O)Nc3cc(C(F)(F)F)ccc3Cl)coc2c1 | x | x | u | x | -19%
O=C1OCCC1(c1ccccc1)c1ccccc1 | -16 | 8% | -11% | -4% | u
CCN(CC)Cc1c(NC(=O)c2ccccc2)sc(C)c1C | -19 | -15% | u | -10% | -4%
CCOC(=O)N1CCC(NC(=O)c2sc(-n3cccc3)nc2C)CC1 | -1 | -1% | -17% | -1% | u
CCS(=O)(=O)c1ncc(Cl)c(C(=O)Nc2c(C(=O)c3ccc(C)cc3)oc3ccccc23)n1 | x | x | 1.6µM* | x | 1.6µM*
CC1=NN(c2ccccc2)C(=O)C1=Cc1ccccc1 | -20 | -5% | -6% | -2% | -17%
Nc1ccn([C@@H]2O[C@H](C(=O)N[C@H](CO)Cc3ccccc3)[C@@H](O)[C@H]2O)c(=O)n1 | -15 | 25% | 4% | 6% | 9%
CCCCCCCCN1[C@@H](CC(=O)OCC)c2cc(C(F)(F)F)ccc2S1(=O)=O | 28 | 0% | 16µM* | 12% | u
CCOC(=O)C1=CN(C(C)C)CCC1=O | 0 | -1% | -7% | 1% | -3%
COc1ccc(-n2c(=O)c3c4c(sc3n(Cc3ccc(F)cc3)c2=O)CCCC4)c(OC)c1 | x | x | 15µM* | x | 21µM*
CCCn1c(NC(=O)c2cccc(C)c2C)nc2ccccc21 | 9 | u | 15µM* | u | 13µM*
CN(Cc1ccco1)C(=O)c1cccc(S(=O)(=O)N2CCN(Cc3ccccc3)CC2)c1 | 10 | 5% | u | 0% | u
COc1ccc(Nc2cc(C(=O)NC3CCCC3)c3ccccc3n2)c(OC)c1 | 34 | -2% | u | -3% | u
CCn1c(=S)sc2c(=O)n(CC(=O)Nc3ccc(OC)c(Cl)c3)c(C)nc21 | 33 | -4% | 6% | -15% | u
CC(OC(=O)c1ccc(O)cc1)C(=O)Nc1ccc(Oc2ccccc2)cc1 (stereo not given) | -16 | -4% | 21µM* | -12% | u
O=C(CSc1nc2nc(-c3cccs3)cc(C(F)(F)F)c2c(=O)[nH]1)Nc1c(F)c(F)c(F)c(F)c1F | -8 | 12µM* | u | -11% | u
CC(C)C(=O)N1CCN(c2ccc(NC(=O)c3cccs3)cc2Cl)CC1 | -83* | -16% | 13µM* | -11% | 23µM*
O=C(NCCS(=O)(=O)N1CCN(c2ccccc2)CC1)C12CC3CC(CC(C3)C1)C2 | -1 | -15% | 21µM* | -7% | 26µM*
CC(C)c1ccc(NC(=O)c2ccc3c(c2)CCN3S(C)(=O)=O)cc1 | -29 | -29% | 8.2µM* | u | 21µM*
FC(F)C(F)(F)Oc1cccc(Nc2nccn3c(-c4cccc5ccccc45)cnc23)c1 | -26 | u | u | u | 16µM*

Screens: PubChem, National Center for Advancing Translational Sciences (NCATS)
